Measured values from article PMC5700166.

Columns and labels:
[1] = target: T1, GST-Nv-NF-kB (Ser allele) (Nematostella vectensis, UniProt A7UNT2 2-411); test: protein-binding microarray (PBM); PBM: ~300 nM protein, 6 mM HEPES pH 7.8, 80 mM KCl, 0.5 mM EDTA, 0.5 mM EGTA, 6% glycerol, 35 ng/ul poly-dIdC, 1% milk, 1 h, room temperature; Ap Aiptasia and Nv Nematostella (sea anemones) / Co Capsaspora / Aq Amphimedon (sponge) / Dm Drosophila / Hu human; RHD is the Rel homology domain; high values mean tight binding; conditions: dsDNA, one strand shown
T1 sequence: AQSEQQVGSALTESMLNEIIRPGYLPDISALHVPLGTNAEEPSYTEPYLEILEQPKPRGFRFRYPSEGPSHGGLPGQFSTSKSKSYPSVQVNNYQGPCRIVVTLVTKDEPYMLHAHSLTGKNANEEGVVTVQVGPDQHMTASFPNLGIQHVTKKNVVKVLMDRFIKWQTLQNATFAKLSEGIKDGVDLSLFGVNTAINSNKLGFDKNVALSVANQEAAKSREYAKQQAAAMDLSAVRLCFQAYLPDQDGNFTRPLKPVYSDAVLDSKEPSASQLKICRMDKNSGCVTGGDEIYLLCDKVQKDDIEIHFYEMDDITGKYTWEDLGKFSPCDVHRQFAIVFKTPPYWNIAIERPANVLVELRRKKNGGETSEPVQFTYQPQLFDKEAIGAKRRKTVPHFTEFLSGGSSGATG

GST-Hu-p50 = GST-Hu-p50 (Homo sapiens, UniProt P19838 7-356); test: as above; conditions: dsDNA, one strand shown
Chain of GST-Hu-p50 (P19838 7-356): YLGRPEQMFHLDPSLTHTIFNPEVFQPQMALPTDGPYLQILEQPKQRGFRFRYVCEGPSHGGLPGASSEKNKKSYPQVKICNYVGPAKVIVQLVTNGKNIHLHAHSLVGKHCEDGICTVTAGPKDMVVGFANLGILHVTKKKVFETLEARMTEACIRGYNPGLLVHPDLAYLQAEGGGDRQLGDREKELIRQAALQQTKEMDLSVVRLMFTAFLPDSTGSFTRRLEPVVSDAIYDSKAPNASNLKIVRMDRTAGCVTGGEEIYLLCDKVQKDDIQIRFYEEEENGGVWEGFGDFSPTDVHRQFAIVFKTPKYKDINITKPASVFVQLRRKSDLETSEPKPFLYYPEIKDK

| Sequence | binding signal [1] | binding signal (GST-Hu-p50) |
| --- | --- | --- |
| CCGATTAACATCAGGGGGTGTACTGATGTTAATCGGGTCTTGATTCGCTTGACGCTGCTG | 3.99 z-score | 4.44 z-score |
| CCGATTAACATCAAGGGGGGATATGATGTTAATCGGGTCTTGATTCGCTTGACGCTGCTG | 4.16 z-score | 4.95 z-score |
| CCGATTAACATCAGATAAACCCCTGATGTTAATCGGGTCTTGATTCGCTTGACGCTGCTG | 3.09 z-score | – |
| CCGATTAACATCACGGGATTTACTGATGTTAATCGGGTCTTGATTCGCTTGACGCTGCTG | 1.41 z-score | 2.12 z-score |
| CCGATTAACATCACCAAACCCCCTGATGTTAATCGGGTCTTGATTCGCTTGACGCTGCTG | 6.38 z-score | – |
| CCGATTAACATCAAAAAAACCCATGATGTTAATCGGGTCTTGATTCGCTTGACGCTGCTG | 4.6 z-score | 4.37 z-score |
| CCGATTAACATCAGGGGGTAGGATGATGTTAATCGGGTCTTGATTCGCTTGACGCTGCTG | 3.54 z-score | 2.97 z-score |
| CCGATTAACATCAGGAACCCCCATGATGTTAATCGGGTCTTGATTCGCTTGACGCTGCTG | 4.62 z-score | 5.23 z-score |
| CCGATTAACATCACGTAAATCCCTGATGTTAATCGGGTCTTGATTCGCTTGACGCTGCTG | 2.27 z-score | 2.23 z-score |
| CCGATTAACATCAGACATGGGAATGATGTTAATCGGGTCTTGATTCGCTTGACGCTGCTG | 1.34 z-score | – |
| CCGATTAACATCAAGGAATACCCTGATGTTAATCGGGTCTTGATTCGCTTGACGCTGCTG | 4.74 z-score | 4.19 z-score |
| CCGATTAACATCAGGAAGTCCCATGATGTTAATCGGGTCTTGATTCGCTTGACGCTGCTG | 4.19 z-score | 4.09 z-score |
| CCGATTAACATCAAAAATTTTCCTGATGTTAATCGGGTCTTGATTCGCTTGACGCTGCTG | 1.32 z-score | 2.23 z-score |
| CCGATTAACATCAGGGATTACCATGATGTTAATCGGGTCTTGATTCGCTTGACGCTGCTG | 2.16 z-score | 1.76 z-score |
| CCGATTAACATCAGGGTGTTTTATGATGTTAATCGGGTCTTGATTCGCTTGACGCTGCTG | 2.32 z-score | 4.01 z-score |
| CCGATTAACATCAAGTTTTCCCATGATGTTAATCGGGTCTTGATTCGCTTGACGCTGCTG | 5.18 z-score | 3.3 z-score |

| Sequence | binding signal [1] | binding signal (GST-Hu-p50) |
| --- | --- | --- |
| CCGATTAACATCACTGGGATTTCTGATGTTAATCGGGTCTTGATTCGCTTGACGCTGCTG | 1.8 z-score | 2.5 z-score |
| CCGATTAACATCAGGAAGTTCCCTGATGTTAATCGGGTCTTGATTCGCTTGACGCTGCTG | 2.53 z-score | 3.79 z-score |
| CCGATTAACATCACGGAGTCCCCTGATGTTAATCGGGTCTTGATTCGCTTGACGCTGCTG | 4.71 z-score | 5.13 z-score |
| CCGATTAACATCAGAATTACCCATGATGTTAATCGGGTCTTGATTCGCTTGACGCTGCTG | 3.26 z-score | 2.83 z-score |
| CCGATTAACATCAGGAGTTTACCTGATGTTAATCGGGTCTTGATTCGCTTGACGCTGCTG | 2.03 z-score | 1.4 z-score |
| CCGATTAACATCAGGAAATCCCATGATGTTAATCGGGTCTTGATTCGCTTGACGCTGCTG | 1.81 z-score | 3.19 z-score |
| CCGATTAACATCACGGGGGGTAATGATGTTAATCGGGTCTTGATTCGCTTGACGCTGCTG | 2.9 z-score | 2.48 z-score |
| CCGATTAACATCAGAAATTTTCCTGATGTTAATCGGGTCTTGATTCGCTTGACGCTGCTG | 1.33 z-score | 2.13 z-score |
| CCGATTAACATCAGTCCCGCACTTGATGTTAATCGGGTCTTGATTCGCTTGACGCTGCTG | 1.03 z-score | 1.18 z-score |
| CCGATTAACATCATAAGGGGTGTTGATGTTAATCGGGTCTTGATTCGCTTGACGCTGCTG | 1.09 z-score | 1.44 z-score |
| CCGATTAACATCAGGGGACAACCTGATGTTAATCGGGTCTTGATTCGCTTGACGCTGCTG | 4.41 z-score | 4.2 z-score |
| CCGATTAACATCAGGAACTCCCCTGATGTTAATCGGGTCTTGATTCGCTTGACGCTGCTG | 5.51 z-score | – |
| CCGATTAACATCAGGGAATTAGATGATGTTAATCGGGTCTTGATTCGCTTGACGCTGCTG | 3.54 z-score | 2 z-score |
| CCGATTAACATCAAACTCCCCCGTGATGTTAATCGGGTCTTGATTCGCTTGACGCTGCTG | 6.52 z-score | – |
| CCGATTAACATCAAACAGTCCCCTGATGTTAATCGGGTCTTGATTCGCTTGACGCTGCTG | 4.53 z-score | – |
